Assay [1] is described as follows: Cell Viability - SK-N-SH (AID 435; calls by dose curve;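 further: potency means the concentration at half of the fitted maximal effect; compound exposure lasted 40 h at 37 °C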). To be noted: SK-N-SH neuroblastoma cell viability qHTS. An outline of the steps:
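SK-N-SH neuroblastoma cells (1500/well) treated 40 h at 37 °C in complete medium; viability read as cellular ATP by CellTiter-Glo luminescence. Normalized to DMSO and 100 uM tamoxifen; AC50 from Hill fits of qHTS concentration-response.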

In assay [2] the target is Mitogen-activated protein kinase 10 (Mus musculus) (UniProt Q61831). Briefly: JNK3 AlphaScreen Assay (AID 530; active means well fitted curve in either direction with a large enough effect, not every such curve was filed as active;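 further: kinase came from lysate of stimulated human HepG2 cells; signal reports phosphorylation of biotinylated GST-cJun 1-79 at Ser73 with 10 µM ATP; on the % scale 0 is the no-effect control and ±100 the full control effect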). To be noted: JNK3 lysate, c-Jun phosphorylation; series mostly up to 57.1 µM. The essentials: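 Inhibitors reduce antibody binding to phosphorylated biotin-cJun, lowering AlphaScreen luminescence. Lysates from HepG2 cells pre-activated by IL-1beta plus TNF-alpha supplied JNK3; compounds were titrated.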

Assay [3] is described as follows: Cell Viability - SH-SY5Y (AID 544). Further: nearly all actives have a fitted effect of over 55% in size. Further: potency means the concentration at half of the fitted maximal effect. To be noted: SH-SY5Y neuroblastoma cell viability; viability change, negative = cytotoxic: at 92.2 µM (top of the series). The essentials:
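SH-SY5Y human neuroblastoma cells (1500/well) incubated 5 h, then compound-treated 40 h at 37 °C in complete medium. Viability read as intracellular ATP by CellTiter-Glo luminescence after 20 min; AC50 from Hill-equation fits of qHTS concentration-response.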

Assay [4] can be described thus: Cell Viability - Mesenchymal (AID 546).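 Further: cells exposed to compound for 40 hours before reading.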 Further: potency means the concentration at half of the fitted maximal effect. To be noted: mesenchymal cells viability, qHTS; series mostly up to 91.7 µM. An outline of the steps:
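Normal human renal glomerulus-derived kidney mesenchymal cells, 1000 per well in complete medium, were treated with compounds for 40 hr at 37 °C. Viability was read as intracellular ATP by CellTiter-Glo luminescence; AC50 values came from Hill-equation fits of qHTS concentration-response data.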

Assay [5] in a line: Cellular Toxicity (caspase-3) HepG2 (AID 654).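 Further: cells exposed to compound for 16 hours before reading; 0% = DMSO alone and 100% = caspase signal from 100 µM tamoxifen.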 Conditions: HepG2 caspase-3 activation, luminescence, 0% = DMSO only, 100% = tamoxifen; series mostly up to 92.2 µM. An outline of the steps:
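HepG2 cells (1500/well) were treated 16 h at 37 °C in complete medium, then caspase 3/7 activity was read by Caspase-Glo luminescence. Data were normalized to DMSO and 100 uM tamoxifen; AC50 came from Hill-equation fits of qHTS concentration-response.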

The nature of assay [6]: Cellular Toxicity (caspase-3) SHSY5Y (AID 657). To be noted: SH-SY5Y caspase-3 activation, DMSO zero, 10 µM staurosporine = 100%; series mostly up to 91.7 µM. The essentials: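 SH-SY5Y human neuroblastoma cells, 1500/well, exposed to compound for 16 hours at 37 °C in complete medium. Caspase-3/7 activity read by Caspase-Glo luminescence after 1 hr at room temperature, normalized to DMSO and 10 uM staurosporine; AC50 from Hill fit.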

Assay [7] is described as follows: Cellular Toxicity (caspase-3) N2a (AID 665).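 Further: compound exposure lasted 16 h at 37 °C before readout.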 To be noted: N2a cells, luminescence, normalized: DMSO 0%, 10 µM staurosporine 100%; series mostly up to 92.2 µM. An outline of the steps:
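Mouse N2a neuroblastoma cells, 1500 per well, treated 16 h at 37 °C in complete medium; caspase-3/7 activity by Caspase-Glo luminescence after 1 h. Normalized to DMSO and 10 uM staurosporine; AC50 from Hill fits.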

Assay [8] can be described thus: MultiTox-Fluor Cytotoxicity Assay - LYMP1-002 - Live Cells (AID 955). Further: on the % scale 0 is the no-effect control and ±100 the full control effect. Conditions: LYMP1-002 lymphoblastoid live-cell protease fluorescence viability; series mostly up to 46.1 µM. An outline of the steps: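 Human lymphoblastoid LYMP1-002 cells, 2500/well, treated 16 h at 37 C in complete medium. Live-cell protease activity via GF-AFC fluorescence (Ex/Em 405/510) after 60 min reagent incubation; AC50 from Hill fits.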

Assay [9] in a line: Cell Viability - LYMP2-009 (AID 968). Further: nearly all actives have a fitted effect of over 55% in size. Further: potency means the concentration at half of the fitted maximal effect. Conditions: LYMP2-009 lymphoblastoid cell viability; series mostly up to 92.2 µM.
A short description of assay [10]: Cell Viability - LYMP2-011 (AID 969).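 Further: cells exposed to compound for 24 hours; 0% = DMSO only and full inhibition = 92 µM tetraoctylammonium bromide; nearly all actives have a fitted effect of over 60% in size.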 To be noted: LYMP2-011 lymphoblastoid cells viability; series mostly up to 92.2 µM. The essentials: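 2500 cells/well in complete medium, compound-treated 24 h at 37 C. Viability read as intracellular ATP by CellTiter-Glo luminescence after 30 min at room temperature. AC50 from Hill fits of qHTS concentration-response data.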

Assay [11] can be described thus: Cell Viability - LYMP2-025 (AID 976).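 Further: plate controls were DMSO only for no effect and tetraoctylammonium bromide control for full effect.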 Conditions: LYMP2-025 lymphoblastoid cell viability; series mostly up to 92.2 µM. The essentials:
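Human lymphoblastoid LYMP2-025 cells, 2500/well, exposed 24 h at 37 C in complete medium in 1536-well qHTS. Viability as cellular ATP by CellTiter-Glo luminescence; AC50 from Hill fits of concentration-response data.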

The nature of assay [12]: Cell Viability - LYMP1-002 - Assay at 24 hr (AID 993). Further: on the % scale 0 is the no-effect control and ±100 the full control effect. Conditions: LYMP1-002 lymphoblastoid cells viability; series mostly up to 92.2 µM. An outline of the steps:
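Human lymphoblastoid LYMP1-002 cells (2500/well) treated 24 h at 37 °C; viability as intracellular ATP by CellTiter-Glo luminescence. Tetraoctylammonium bromide as positive control; AC50 from Hill-equation fits of qHTS concentration-response.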

The target of assay [13] is Peroxisome proliferator-activated receptor gamma (Homo sapiens) (UniProt P37231). Briefly: qHTS assay for small molecule agonists of peroxisome proliferator-activated receptor gamma signaling (AID 588536; active means well fitted curve in the direction sought with a large enough effect in the signal ratio, with a control signal flat, not every such curve was filed as active; the % refers to the signal ratio;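 further: 0% = DMSO basal wells and 100% = rosiglitazone at 2 µM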). To be noted: HEK293 PPARg-UAS-bla, beta-lactamase ratio, 16 h, percent of rosiglitazone response, DMSO as zero; series mostly up to 76.7 µM. An outline of the steps: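 PPAR-gamma-UAS-bla HEK293 cells in medium with 1% charcoal/dextran-treated FBS were exposed to compounds for 16 h at 37 C. Beta-lactamase activity was read with CCF4 substrate (405 nm excitation, 460/530 nm emission).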
Peroxisome proliferator-activated receptor gamma (Homo sapiens), sequence (P37231 whole entry, looked up): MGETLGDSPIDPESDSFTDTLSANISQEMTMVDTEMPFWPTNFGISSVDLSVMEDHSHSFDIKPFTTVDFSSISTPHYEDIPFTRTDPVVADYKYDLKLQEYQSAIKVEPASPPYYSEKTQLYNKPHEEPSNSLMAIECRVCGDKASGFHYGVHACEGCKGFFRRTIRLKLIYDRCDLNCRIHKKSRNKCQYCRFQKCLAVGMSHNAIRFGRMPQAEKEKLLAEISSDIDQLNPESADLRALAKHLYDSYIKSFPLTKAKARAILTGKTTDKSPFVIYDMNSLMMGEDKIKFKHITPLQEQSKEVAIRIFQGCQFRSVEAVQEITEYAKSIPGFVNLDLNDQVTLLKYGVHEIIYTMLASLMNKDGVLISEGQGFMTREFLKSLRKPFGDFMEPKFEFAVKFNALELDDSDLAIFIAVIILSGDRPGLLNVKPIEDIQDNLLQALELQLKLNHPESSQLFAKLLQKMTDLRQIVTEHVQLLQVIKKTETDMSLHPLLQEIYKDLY
On the technique in general: Quantitative high-throughput screening tests each substance at several concentrations.

Assay [14] deals with Vitamin D3 receptor (Homo sapiens) (UniProt P11473). Briefly: qHTS assay for small molecule agonists of vitamin D receptor signaling (AID 588543; calls by dose curve;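 further: 0% = DMSO basal and 100% = reference agonist control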). Conditions: HEK293T VDR-UAS-bla, beta-lactamase ratio, 16 h; series mostly up to 76.8 µM. The essentials: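 VDR-UAS-bla HEK293T cells, 2000/well, 2% charcoal-stripped FBS; compound titration 16 h at 37 C; CCF4 beta-lactamase ratio read. Normalized to 50 nM 1-alpha,25-dihydroxyvitamin D3 (100%) and DMSO; Hill fit gives EC50, efficacy.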
Vitamin D3 receptor (Homo sapiens), sequence (P11473 whole entry, looked up): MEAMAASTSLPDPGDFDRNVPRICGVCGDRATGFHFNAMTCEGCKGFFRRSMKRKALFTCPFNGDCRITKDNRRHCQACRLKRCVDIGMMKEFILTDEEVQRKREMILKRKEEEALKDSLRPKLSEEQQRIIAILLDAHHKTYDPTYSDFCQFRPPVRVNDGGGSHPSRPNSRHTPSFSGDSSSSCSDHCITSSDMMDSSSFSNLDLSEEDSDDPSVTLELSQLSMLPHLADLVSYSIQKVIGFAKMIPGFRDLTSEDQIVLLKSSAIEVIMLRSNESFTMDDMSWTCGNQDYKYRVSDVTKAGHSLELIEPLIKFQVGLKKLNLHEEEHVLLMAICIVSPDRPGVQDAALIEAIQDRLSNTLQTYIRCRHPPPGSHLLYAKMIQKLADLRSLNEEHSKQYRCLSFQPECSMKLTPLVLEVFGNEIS

In assay [15] the target is Retinoic acid receptor RXR-alpha (Homo sapiens) (UniProt P19793). The assay is described as follows: qHTS assay for small molecule antagonists of retinoid X receptor alpha signaling (AID 588546; active means well fitted inhibition curve with a large enough effect in the signal ratio, with a control signal flat, not every such curve was filed as active; the % refers to the signal ratio;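 further: cells stimulated with 9-cis-retinoic acid as agonist; on the % scale 0 is the no-effect control and ±100 the full control effect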). Conditions: HEK293T RXRa-UAS-bla, beta-lactamase ratio, antagonist mode. The essentials:
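Beta-lactamase reporter inhibition, read as CCF4 fluorescence ratio (ex 405, em 460/530 nm) after 2 h at RT. HEK293T UAS-bla cells, 2500/well, were stimulated with 9-cis-RA at 500 or 100 nM final alongside test compound for 18 h at 37 C.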

A short description of assay [16]: qHTS assay for environmental chemicals that activate the Aryl hydrocarbon Receptor (AhR) signaling pathway (AID 651777). Further: nearly all actives have a fitted effect of over 15% in size. Further: potency means the concentration at half of the fitted maximal effect. On activation: % of control where 0% means no effect. Conditions: 1A2-DRE human hepatoma cells, luciferase, 24 h; activation: hits give high values. An outline of the steps:
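AhR activation is scored as a rise in luciferase from a stable DRE–CYP1A2 promoter construct in human hepatoma cells. Treatment lasts 24 hr at 37 C; detection uses One-Glo after 30 min at room temperature.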

The nature of assay [17]: Cell Viability - Renal Proximal Tubule (AID 545). Further: nearly all actives have a fitted effect of over 40% in size. Conditions: renal proximal tubule cells viability; series mostly up to 91.7 µM. An outline of the steps: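 Rat renal proximal tubule primary cells, 1000/well, exposed to compounds for 40 hr at 37 °C in complete medium; cellular ATP read by CellTiter-Glo luminescence. AC50 from concentration-response fitted with standard Hill equation.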

Assay [18] can be described thus: Cell Viability - LYMP2-008 (AID 980). Further: nearly all actives have a fitted effect of over 60% in size. Further: potency means the concentration at half of the fitted maximal effect. Conditions: LYMP2-008 lymphoblastoid cell viability, qHTS; series mostly up to 92.2 µM. The essentials:
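LYMP2-008 lymphoblastoid cells (2500/well) plated 5 h, then treated 24 h at 37 C in complete medium. Viability read as intracellular ATP by CellTiter-Glo luminescence after 30 min at room temperature; AC50 from Hill fits.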

A short description of assay [19]: Cell Viability - LYMP2-012 (AID 982).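 Further: cellular ATP by luciferase luminescence where a drop means cytotoxicity; cells exposed to compound for one day before reading; 0% = DMSO only and full loss = 92 µM tetraoctylammonium bromide; nearly all actives have a fitted effect of over 55% in size.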 Conditions: LYMP2-012 lymphoblastoid cell viability qHTS; series mostly up to 92.2 µM.
Assay [20] has as its target Nuclear receptor subfamily 1 group I member 2 (Rattus norvegicus) (UniProt Q9R1A7). Briefly: qHTS assay for small molecule activators of the rat pregnane X receptor (rPXR) signaling pathway (AID 651751; call rule not given here; further: 0% is about no effect). Conditions: rPXR reporter cells, luciferase (One-Glo), 24 h.

Each structure is given as a SMILES string. Several values for one entry are separate records, joined by “and”; a condition that tells them apart may be missing. Equal values may be shown once. A number with no mark means an inactive call. Inconclusive results are not listed. Activity calls are given as the source filed them. Unless noted, the call rests on the fitted dose curve; in most records, active means well fitted curve in the direction sought with a large enough effect; inconclusive means small, poorly fitted or top-dose-only effect, or another doubt; inactive means no such curve, though single readings can be large; an effect the other way counts as inactive or inconclusive. A value given as a limit tells only on which side of the number the result lay.

Nuclear receptor subfamily 1 group I member 2 (Rattus norvegicus), sequence (Q9R1A7 whole entry, looked up): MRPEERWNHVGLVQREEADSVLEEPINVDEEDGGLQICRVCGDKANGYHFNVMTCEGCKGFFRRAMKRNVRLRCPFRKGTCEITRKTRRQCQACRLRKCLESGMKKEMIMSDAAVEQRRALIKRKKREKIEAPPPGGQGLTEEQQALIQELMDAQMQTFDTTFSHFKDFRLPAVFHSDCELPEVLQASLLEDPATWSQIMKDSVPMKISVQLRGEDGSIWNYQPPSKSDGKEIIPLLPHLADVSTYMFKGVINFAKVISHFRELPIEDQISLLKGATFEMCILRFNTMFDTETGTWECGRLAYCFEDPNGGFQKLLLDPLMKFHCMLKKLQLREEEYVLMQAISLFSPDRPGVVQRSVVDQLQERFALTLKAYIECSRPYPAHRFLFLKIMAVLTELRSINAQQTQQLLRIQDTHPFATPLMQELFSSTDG
Retinoic acid receptor RXR-alpha (Homo sapiens), sequence (P19793 whole entry, looked up): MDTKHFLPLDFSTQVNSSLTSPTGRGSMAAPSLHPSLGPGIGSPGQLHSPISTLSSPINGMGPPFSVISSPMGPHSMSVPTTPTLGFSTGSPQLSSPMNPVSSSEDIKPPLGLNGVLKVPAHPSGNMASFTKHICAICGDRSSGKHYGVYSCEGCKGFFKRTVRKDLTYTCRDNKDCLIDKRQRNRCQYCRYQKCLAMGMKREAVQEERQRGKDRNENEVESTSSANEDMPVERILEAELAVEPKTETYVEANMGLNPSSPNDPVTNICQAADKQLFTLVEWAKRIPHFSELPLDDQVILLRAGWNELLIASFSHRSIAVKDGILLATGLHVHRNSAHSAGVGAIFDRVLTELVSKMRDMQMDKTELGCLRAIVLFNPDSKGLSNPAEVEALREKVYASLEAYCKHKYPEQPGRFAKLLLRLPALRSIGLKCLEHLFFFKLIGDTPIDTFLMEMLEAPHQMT

On to `Nc1ccc(-c2ccc(N)c(Cl)c2)cc1Cl`, for which the Potency in assay [1] is 3.05 µM (active); in [3] it was 12.6 µM (active); in assay [4], 31.6 µM (active); in assay [16], 44.7 µM (active). Moreover, the Potency result in [2], in assay [9], in assay [10], in assay [11] and in assay [12] was “inactive” throughout. Besides, the outcome in assay [5], in assay [6], in assay [7], in assay [8], in assay [13] and in [14] was inactive. Moreover, the max response in assay [15] was -19% and -20.8%.
As to `CCOC(=O)C1OC1(C)c1ccccc1` (centres undefined), the Potency in assay [1] was > 92 µM. Moreover, the Potency entry in assay [2], in assay [3], in assay [4], in [9], in [11] and in assay [18] was “inactive” each time. Also, the Potency entry in assay [19] and in assay [12] was “inactive” each time. The result in assay [17], in assay [5], in assay [6], in assay [7], in [8] and in [13] was inactive. For the same molecule, the max response in assay [15] was -0.211%; in [20], -3.02%. In addition, in assay [16], the activation is -0.466%.
In the case of `Cc1ccc(N)c(N)c1`, the Potency in assay [1] is > 92 µM; in [3] it was 12.6 µM (active); in assay [9], 25.1 µM (active); in [18], 39.8 µM (active). The Potency entry in [2], in assay [4], in assay [11] and in [12] was “inactive” throughout. Also, the molecule was called inactive in [17], in assay [5], in assay [7], in [8] and in assay [14]. Moreover, the max response in assay [15] was -10.9%.
In the case of `C=CCBr`, the Potency in assay [1] was > 92 µM. Besides, the Potency result in [2], in [3], in assay [4], in assay [9], in assay [10] and in [11] was “inactive” each time. Also, the Potency result in [18], in [19] and in assay [12] was “inactive” each time. Further, the result in assay [17], in [6], in assay [7], in assay [8] and in assay [14] was inactive. For the same molecule, the max response in assay [15] was 13.2%; in assay [20] it was 1.14%.
As for `Clc1ccccc1`, in assay [1], the Potency is > 92 µM. The Potency result in [2], in assay [3], in [4], in assay [9], in assay [10] and in [18] was “inactive” each time. Further, the Potency result in assay [19] and in [12] was “inactive” in each case. For the same molecule, the result in assay [17], in assay [5], in assay [6], in assay [7], in assay [8] and in [13] was inactive. The result in assay [14] was inactive. The max response in assay [15] was -2.2%; in [20], -2.96%. Further, in assay [16], the activation was -0.0364%.

The values are drawn from PubChem BioAssay (NCATS).
